# From the supplement of paper PMC4466140
# Experiments:
# Experiment in all cases: SPOT peptide array binding signal intensity (averaged, normalized) (arbitrary units (background-subtracted, floor 0; scale differs between SH3 domains)); higher = stronger binding of the SH3 domain to the peptide
# AgAbp1 = target: AgAbp1
# In short: (§1)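 E. coli BL21(DE3) was used to express GST-fused SH3 domains from four yeast species, which were then purified on glutathione Sepharose. These were incubated at 10 μg/ml in TBS-based blocking buffer overnight at 4°C on cellulose membranes carrying synthetic 15-mer peptides, in which cysteines were replaced by serines. Binding signal is the replicate average of normalized, background-subtracted spot intensity, in arbitrary units that differ between domains.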
# AgBbc1 = target: AgBbc1
# In short: as §1
# AgBem1-D1 = target: AgBem1-D1
# In short: as §1
# AgBzz1-D1 = target: AgBzz1-D1
# In short: as §1
# AgBzz1-D2 = target: AgBzz1-D2
# In short: as §1
# AgCyk3 = target: AgCyk3
# In short: as §1
# AgFus1 = target: AgFus1
# In short: as §1
# AgHof1 = target: AgHof1
# In short: as §1
# AgHse1 = target: AgHse1
# In short: as §1
# AgLsb1 = target: AgLsb1
# In short: as §1
# AgLsb4 = target: AgLsb4
# In short: as §1
# AgMyo5 = target: AgMyo5
# In short: as §1
# AgNbp2 = target: AgNbp2
# In short: as §1
# AgRvs167 = target: AgRvs167
# In short: as §1
# AgSho1 = target: AgSho1
# In short: as §1
# AgSla1-D1-D2 = target: AgSla1-D1-D2
# In short: as §1
# AgSla1-D3 = target: AgSla1-D3
# In short: as §1
# CaAbp1-D1 = target: CaAbp1-D1
# In short: as §1
# CaAbp1-D2 = target: CaAbp1-D2
# In short: as §1
# CaBbc1 = target: CaBbc1
# In short: as §1
# CaBem1-D1 = target: CaBem1-D1
# In short: as §1
# CaBzz1-D1 = target: CaBzz1-D1
# In short: as §1
# CaBzz1-D2 = target: CaBzz1-D2
# In short: as §1
# CaCyk3 = target: CaCyk3
# In short: as §1
# CaFus1 = target: CaFus1
# In short: as §1
# CaHof1 = target: CaHof1
# In short: as §1
# CaHse1 = target: CaHse1
# In short: as §1
# CaLsb1 = target: CaLsb1
# In short: as §1
# CaLsb4 = target: CaLsb4
# In short: as §1
# CaMyo5 = target: CaMyo5
# In short: as §1
# CaNbp2 = target: CaNbp2
# In short: as §1
# CaRvs167 = target: CaRvs167
# In short: as §1
# CaRvs167-3 = target: CaRvs167-3
# In short: as §1
# CaSho1 = target: CaSho1
# In short: as §1
# CaSla1-D1-D2 = target: CaSla1-D1-D2
# In short: as §1
# CaSla1-D3 = target: CaSla1-D3
# In short: as §1
# ScAbp1 = target: ScAbp1
# In short: as §1
# ScBbc1 = target: ScBbc1
# In short: as §1
# ScBem1-D1 = target: ScBem1-D1
# In short: as §1
# ScBzz1-D1 = target: ScBzz1-D1
# In short: as §1
# ScBzz1-D2 = target: ScBzz1-D2
# In short: as §1
# ScCyk3 = target: ScCyk3
# In short: as §1
# ScFus1 = target: ScFus1
# In short: as §1
# ScHof1 = target: ScHof1
# In short: as §1
# ScHse1 = target: ScHse1
# In short: as §1
# ScLsb1 = target: ScLsb1
# In short: as §1
# ScLsb2 = target: ScLsb2
# In short: as §1
# ScLsb3 = target: ScLsb3
# In short: as §1
# ScLsb4 = target: ScLsb4
# In short: as §1
# ScMyo3 = target: ScMyo3
# In short: as §1
# ScMyo5 = target: ScMyo5
# In short: as §1
# ScNbp2 = target: ScNbp2
# In short: as §1
# ScPex13 = target: ScPex13
# In short: as §1
# ScRvs167 = target: ScRvs167
# In short: as §1
# ScSho1 = target: ScSho1
# In short: as §1
# ScSla1-D1-D2 = target: ScSla1-D1-D2
# In short: as §1
# ScSla1-D3 = target: ScSla1-D3
# In short: as §1
# SpAbp1-D1 = target: SpAbp1-D1
# In short: as §1
# SpBbc1 = target: SpBbc1
# In short: as §1
# SpBzz1-D1 = target: SpBzz1-D1
# In short: as §1
# SpBzz1-D2 = target: SpBzz1-D2
# In short: as §1
# SpCyk3 = target: SpCyk3
# In short: as §1
# SpHof1 = target: SpHof1
# In short: as §1
# SpHof1-2 = target: SpHof1-2
# In short: as §1
# SpHof1-3 = target: SpHof1-3
# In short: as §1
# SpHse1 = target: SpHse1
# In short: as §1
# SpLsb1 = target: SpLsb1
# In short: as §1
# SpLsb4 = target: SpLsb4
# In short: as §1
# SpMyo1 = target: SpMyo1
# In short: as §1
# SpNbp2 = target: SpNbp2
# In short: as §1
# SpPex13 = target: SpPex13
# In short: as §1
# SpRvs167 = target: SpRvs167
# In short: as §1
# SpSla1-D1-D2 = target: SpSla1-D1-D2
# In short: as §1
# SpSla1-D3 = target: SpSla1-D3
# In short: as §1
binder,measurement,setting,value
GDHPKGPPPPPPPDE,SPOT peptide array binding signal intensity,AgAbp1,≤ 0
same,SPOT peptide array binding signal intensity,AgBbc1,1
same,SPOT peptide array binding signal intensity,AgBem1-D1,≤ 0
same,SPOT peptide array binding signal intensity,AgBzz1-D1,870
same,SPOT peptide array binding signal intensity,AgBzz1-D2,85
same,SPOT peptide array binding signal intensity,AgCyk3,≤ 0
same,SPOT peptide array binding signal intensity,AgFus1,3.5
same,SPOT peptide array binding signal intensity,AgHof1,≤ 0
same,SPOT peptide array binding signal intensity,AgHse1,≤ 0
same,SPOT peptide array binding signal intensity,AgLsb1,≤ 0
same,SPOT peptide array binding signal intensity,AgLsb4,11.5
same,SPOT peptide array binding signal intensity,AgMyo5,1360
same,SPOT peptide array binding signal intensity,AgNbp2,9
same,SPOT peptide array binding signal intensity,AgRvs167,0.167
same,SPOT peptide array binding signal intensity,AgSho1,11
same,SPOT peptide array binding signal intensity,AgSla1-D1-D2,6
same,SPOT peptide array binding signal intensity,AgSla1-D3,358
same,SPOT peptide array binding signal intensity,CaAbp1-D1,≤ 0
same,SPOT peptide array binding signal intensity,CaAbp1-D2,≤ 0
same,SPOT peptide array binding signal intensity,CaBbc1,≤ 0
same,SPOT peptide array binding signal intensity,CaBem1-D1,≤ 0
same,SPOT peptide array binding signal intensity,CaBzz1-D1,3200
same,SPOT peptide array binding signal intensity,CaBzz1-D2,2040
same,SPOT peptide array binding signal intensity,CaCyk3,≤ 0
same,SPOT peptide array binding signal intensity,CaFus1,≤ 0
same,SPOT peptide array binding signal intensity,CaHof1,0.25
same,SPOT peptide array binding signal intensity,CaHse1,6.5
same,SPOT peptide array binding signal intensity,CaLsb1,≤ 0
same,SPOT peptide array binding signal intensity,CaLsb4,5.5
same,SPOT peptide array binding signal intensity,CaMyo5,41
same,SPOT peptide array binding signal intensity,CaNbp2,≤ 0
same,SPOT peptide array binding signal intensity,CaRvs167,≤ 0
same,SPOT peptide array binding signal intensity,CaRvs167-3,1.25
same,SPOT peptide array binding signal intensity,CaSho1,≤ 0
same,SPOT peptide array binding signal intensity,CaSla1-D1-D2,≤ 0
same,SPOT peptide array binding signal intensity,CaSla1-D3,1.75
same,SPOT peptide array binding signal intensity,ScAbp1,≤ 0
same,SPOT peptide array binding signal intensity,ScBbc1,2.5
same,SPOT peptide array binding signal intensity,ScBem1-D1,≤ 0
same,SPOT peptide array binding signal intensity,ScBzz1-D1,4000
same,SPOT peptide array binding signal intensity,ScBzz1-D2,31.5
same,SPOT peptide array binding signal intensity,ScCyk3,≤ 0
same,SPOT peptide array binding signal intensity,ScFus1,2.5
same,SPOT peptide array binding signal intensity,ScHof1,≤ 0
same,SPOT peptide array binding signal intensity,ScHse1,7.5
same,SPOT peptide array binding signal intensity,ScLsb1,≤ 0
same,SPOT peptide array binding signal intensity,ScLsb2,≤ 0
same,SPOT peptide array binding signal intensity,ScLsb3,≤ 0
same,SPOT peptide array binding signal intensity,ScLsb4,≤ 0
same,SPOT peptide array binding signal intensity,ScMyo3,1390
same,SPOT peptide array binding signal intensity,ScMyo5,1300
same,SPOT peptide array binding signal intensity,ScNbp2,≤ 0
same,SPOT peptide array binding signal intensity,ScPex13,≤ 0
same,SPOT peptide array binding signal intensity,ScRvs167,0.333
same,SPOT peptide array binding signal intensity,ScSho1,≤ 0
same,SPOT peptide array binding signal intensity,ScSla1-D1-D2,≤ 0
same,SPOT peptide array binding signal intensity,ScSla1-D3,≤ 0
same,SPOT peptide array binding signal intensity,SpAbp1-D1,≤ 0
same,SPOT peptide array binding signal intensity,SpBbc1,1.25
same,SPOT peptide array binding signal intensity,SpBzz1-D1,42
same,SPOT peptide array binding signal intensity,SpBzz1-D2,1.5
same,SPOT peptide array binding signal intensity,SpCyk3,≤ 0
same,SPOT peptide array binding signal intensity,SpHof1,≤ 0
same,SPOT peptide array binding signal intensity,SpHof1-2,1.5
same,SPOT peptide array binding signal intensity,SpHof1-3,≤ 0
same,SPOT peptide array binding signal intensity,SpHse1,85.2
same,SPOT peptide array binding signal intensity,SpLsb1,0.5
same,SPOT peptide array binding signal intensity,SpLsb4,≤ 0
same,SPOT peptide array binding signal intensity,SpMyo1,1500
same,SPOT peptide array binding signal intensity,SpNbp2,≤ 0
same,SPOT peptide array binding signal intensity,SpPex13,2
same,SPOT peptide array binding signal intensity,SpRvs167,9
same,SPOT peptide array binding signal intensity,SpSla1-D1-D2,9
same,SPOT peptide array binding signal intensity,SpSla1-D3,≤ 0
NENKKLPPAPTVFGL,SPOT peptide array binding signal intensity,AgAbp1,≤ 0
same,SPOT peptide array binding signal intensity,AgBbc1,≤ 0
same,SPOT peptide array binding signal intensity,AgBem1-D1,≤ 0
same,SPOT peptide array binding signal intensity,AgBzz1-D1,27
same,SPOT peptide array binding signal intensity,AgBzz1-D2,35
same,SPOT peptide array binding signal intensity,AgCyk3,≤ 0
same,SPOT peptide array binding signal intensity,AgFus1,≤ 0
same,SPOT peptide array binding signal intensity,AgHof1,19.5
same,SPOT peptide array binding signal intensity,AgHse1,72
same,SPOT peptide array binding signal intensity,AgLsb1,≤ 0
same,SPOT peptide array binding signal intensity,AgLsb4,25
same,SPOT peptide array binding signal intensity,AgMyo5,≤ 0
same,SPOT peptide array binding signal intensity,AgNbp2,≤ 0
same,SPOT peptide array binding signal intensity,AgRvs167,6.17
same,SPOT peptide array binding signal intensity,AgSho1,1550
same,SPOT peptide array binding signal intensity,AgSla1-D1-D2,4
same,SPOT peptide array binding signal intensity,AgSla1-D3,1.5
same,SPOT peptide array binding signal intensity,CaAbp1-D1,≤ 0
same,SPOT peptide array binding signal intensity,CaAbp1-D2,3
same,SPOT peptide array binding signal intensity,CaBbc1,≤ 0
same,SPOT peptide array binding signal intensity,CaBem1-D1,≤ 0
same,SPOT peptide array binding signal intensity,CaBzz1-D1,3.5
same,SPOT peptide array binding signal intensity,CaBzz1-D2,1.5
same,SPOT peptide array binding signal intensity,CaCyk3,≤ 0
same,SPOT peptide array binding signal intensity,CaFus1,36.5
same,SPOT peptide array binding signal intensity,CaHof1,0.25
same,SPOT peptide array binding signal intensity,CaHse1,≤ 0
same,SPOT peptide array binding signal intensity,CaLsb1,1.5
same,SPOT peptide array binding signal intensity,CaLsb4,≤ 0
same,SPOT peptide array binding signal intensity,CaMyo5,≤ 0
same,SPOT peptide array binding signal intensity,CaNbp2,≤ 0
same,SPOT peptide array binding signal intensity,CaRvs167,1.17
same,SPOT peptide array binding signal intensity,CaRvs167-3,≤ 0
same,SPOT peptide array binding signal intensity,CaSho1,398
same,SPOT peptide array binding signal intensity,CaSla1-D1-D2,≤ 0
same,SPOT peptide array binding signal intensity,CaSla1-D3,3.5
same,SPOT peptide array binding signal intensity,ScAbp1,≤ 0
same,SPOT peptide array binding signal intensity,ScBbc1,≤ 0
same,SPOT peptide array binding signal intensity,ScBem1-D1,1
same,SPOT peptide array binding signal intensity,ScBzz1-D1,11
same,SPOT peptide array binding signal intensity,ScBzz1-D2,6
same,SPOT peptide array binding signal intensity,ScCyk3,1
same,SPOT peptide array binding signal intensity,ScFus1,8
same,SPOT peptide array binding signal intensity,ScHof1,6
same,SPOT peptide array binding signal intensity,ScHse1,6.5
same,SPOT peptide array binding signal intensity,ScLsb1,≤ 0
same,SPOT peptide array binding signal intensity,ScLsb2,≤ 0
same,SPOT peptide array binding signal intensity,ScLsb3,≤ 0
same,SPOT peptide array binding signal intensity,ScLsb4,6
same,SPOT peptide array binding signal intensity,ScMyo3,≤ 0
same,SPOT peptide array binding signal intensity,ScMyo5,≤ 0
same,SPOT peptide array binding signal intensity,ScNbp2,≤ 0
same,SPOT peptide array binding signal intensity,ScPex13,254
same,SPOT peptide array binding signal intensity,ScRvs167,0.167
same,SPOT peptide array binding signal intensity,ScSho1,2310
same,SPOT peptide array binding signal intensity,ScSla1-D1-D2,≤ 0
same,SPOT peptide array binding signal intensity,ScSla1-D3,4.5
same,SPOT peptide array binding signal intensity,SpAbp1-D1,≤ 0
same,SPOT peptide array binding signal intensity,SpBbc1,4.5
same,SPOT peptide array binding signal intensity,SpBzz1-D1,126
